“And” between values parts separate entries of the source, which are not always exact repeats. Equal entries are not always repeated. The source made the active and inactive calls. Where a call stands in place of a potency, no number is given. Calls come from the whole dose curve; as a rule, active = well fitted activation curve with a large enough effect in the repeat runs; inconclusive = weak or mixed curves; inactive = flat fitted curve, though single readings scatter.

The values that follow come from PubChem BioAssay (Tox21).

In the experiment the target is KiSS-1 receptor (Homo sapiens) (UniProt Q969F8). The experiment is described as follows: Human kisspeptin (KISS1R) small molecule agonists, calcium flux assay in KISS1R-HEK293 cells (AID 1920064). The following applies: KISS1R-HEK293, calcium flux fluorescence, agonist; series mostly up to 76.8 µM. In outline: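 Concentration-response testing used 15 concentrations in triplicate on human KISS1R-expressing HEK293 cells. Calcium-dependent fluorescence (Ex/Em 480/540) was followed kinetically for 3 min after compound transfer.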
Chain of KiSS-1 receptor (Homo sapiens) (Q969F8 whole entry, looked up): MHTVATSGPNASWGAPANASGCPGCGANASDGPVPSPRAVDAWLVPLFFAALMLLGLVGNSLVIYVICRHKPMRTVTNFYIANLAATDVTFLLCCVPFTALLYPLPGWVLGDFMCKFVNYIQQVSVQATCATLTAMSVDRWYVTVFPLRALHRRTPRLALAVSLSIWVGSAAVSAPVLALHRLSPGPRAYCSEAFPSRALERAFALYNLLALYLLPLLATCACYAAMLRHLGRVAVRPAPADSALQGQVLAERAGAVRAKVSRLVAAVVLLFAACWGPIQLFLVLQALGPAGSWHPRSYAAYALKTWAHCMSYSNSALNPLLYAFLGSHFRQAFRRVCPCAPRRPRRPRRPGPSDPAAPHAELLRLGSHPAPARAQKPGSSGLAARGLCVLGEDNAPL
Potency is the fitted concentration of half-maximal effect.

Turning to `O=C1OC2(c3cc(Br)c(O)c(Br)c3Oc3c2cc(Br)c(O)c3Br)c2c(Cl)c(Cl)c(Cl)c(Cl)c21`, the Potency was 55 µM (active) and 33.4 µM (active).
For the molecule `O=P(OC(CCl)CCl)(OC(CCl)CCl)OC(CCl)CCl`, the Potency entry is “inactive”.
Regarding `Cc1ccc(C(=O)Nc2ccc(S(=O)(=O)O)c3cc(S(=O)(=O)O)cc(S(=O)(=O)O)c23)cc1NC(=O)c1cccc(NC(=O)Nc2cccc(C(=O)Nc3cc(C(=O)Nc4ccc(S(=O)(=O)O)c5cc(S(=O)(=O)O)cc(S(=O)(=O)O)c45)ccc3C)c2)c1`, the Potency result is “inactive”.
The entry for `CCNc1nc(N)nc(Cl)n1` is “inactive”; for `COc1cc(C(=S)N2CCOCC2)ccc1O` it is “inactive”.
Consider `CNC(=O)[C@H]1O[C@@H](n2cnc3c(NCc4cc(Cl)ccc4OCc4cc(C)no4)ncnc32)[C@H](O)[C@@H]1N`, for which the Potency entry was “inactive”.
As to `O=C(O)C1CCC(C(=O)O)CC1` (stereo unspecified), the Potency result is “inactive”.
The entry for `CCOC(=O)CN1CCCC1=O` is “inactive”; for `CC(C)(CCl)c1ccccc1` it is “inactive”; for `Cc1cc(C)cc(OCC2CNC(=O)O2)c1` (stereo unspecified) it is “inactive”.
With `O=C(OCCOCCO)c1ccccc1Nc1cccc(C(F)(F)F)c1`, the Potency entry was “inactive”.
The entry for `CCC(C)(C)C` is “inactive”; for `CC(C[N+](C)(C)C)OC(N)=O` (stereo unspecified) it is “inactive”.
For `[K+]`, the Potency result was “inactive”.
The entry for `O=C(Nc1ccc([N+](=O)[O-])cc1Cl)c1cc(Cl)ccc1O` is “inactive”; for `CCCCC(CC)COP(=O)(OCC(CC)CCCC)OCC(CC)CCCC` (stereo unspecified) it is “inactive”.
The entry for `CC(=O)N(O)CCCCCNC(=O)CCC(=O)N(O)CCCCCNC(=O)CCC(=O)N(O)CCCCCN` is “inactive”.
As for `CC(C)COC(=O)c1ccccc1O`, the Potency result was “inactive”.
The entry for `CC(C)c1ccccc1O` is “inactive”.
As for `O=C(OC(=O)c1ccccc1)c1ccccc1`, the Potency entry is “inactive”.
The entry for `Cc1ccc2c(c1)OCC(=O)CO2` is “inactive”; for `Cc1ccc(NC(=O)N(C)C)cc1NC(=O)N(C)C` it is “inactive”; for `CCOc1ccc(Cc2nccc3cc(OCC)c(OCC)cc23)cc1OCC` it is “inactive”.
For `COc1ccc(Cl)cc1C`, the Potency entry was “inactive”.
Regarding `CCCC(=O)C(C)=O`, the Potency entry was “inactive”.
The entry for `Cc1cccc(C)c1NC(=O)CC12CCCN1CCC2` is “inactive”.
The entry for `CC1CCC(C(C)(C)O)CC1` (stereo unspecified) is “inactive”.
As to `CN1C(=O)CC(C)(c2ccccc2)C1=O` (stereo unspecified), the Potency result is “inactive”.
As for `CCCCCCCCOC(=O)CCCCCCCCC(=O)OCCCCCCCC`, the Potency entry is “inactive”.
The entry for `CCCOCCO` is “inactive”; for `Cc1cc(O)cc2c1O[C@](C)(CCC[C@H](C)CCC[C@H](C)CCCC(C)C)CC2` it is “inactive”; for `COc1cccc(OC)c1O` it is “inactive”.
On to `COc1ccc(C(=O)CC(=O)c2ccc(C(C)(C)C)cc2)cc1`, for which the Potency result was “inactive”.
The entry for `CC(C)=O` is “inactive”; for `Cc1ccc2c(ccc3ccccc32)c1` it is “inactive”.
As to `NC(=O)NNC(N)=O`, the Potency result is “inactive”.
